Data published in PubChem BioAssay (NCATS).
Inconclusive results are not listed. Unmarked numbers belong to inactive results. Calls follow the shape of the full dose curve.

experiment: Cell Viability - MRC5 (AID 434); details: MRC5 lung fibroblast viability, qHTS;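 also: potency reflects cytotoxicity seen as loss of intracellular ATP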
From the text: NIH Chemical Genomics Center [NCGC]
NIH Molecular Libraries Screening Centers Network [MLSCN]
National Institutes of Environmental Health Sciences [NIEHS]
National Toxicology Program [NTP]
We have developed a 1536-well cell-based assay for quantitative high throughput screening (qHTS) against a number of cell lines to determine in vitro cytotoxicity of small molecules. This particular assay uses the MRC5 cell line which is derived from normal human lung fibroblasts.
NCGC Assay Protocol Summary:
The CellTiter-Glo luminescent cell viability assay (Promega) is a homogeneous method to measure the number of viable cells in culture. The end point readout of this assay is based on quantitation of intracellular ATP, an indicator of metabolic activity, using the luciferase reaction. Luciferase catalyzes the oxidation of beetle Luciferin to oxyluciferin and light in the presence of ATP. The luminescent signal is proportional to amount of ATP present.
Using the CellTiter-Glo luminescent cell viability assay, the amount of cellular ATP was measured in the MRC5 cell line with complete culture medium following compound treatment for 40 hours. The assay was performed in opaque white Kalypsys 1536-well plates. In the screen, tamoxifen and doxorubicin were used as positive controls. Library compounds were measured for their ability to cause acute toxicity in the cell line, as reflected by a decrease in intracellular ATP levels, in a concentration-dependent manner. Data were normalized to the controls for basal activity (DMSO only) and 100% inhibition (100 uM tamoxifen). AC50 values were determined from concentration-response data modeled with the standard Hill equation.
qHTS protocol for CellTiter Glo MRC5 cellular assay
[Step] [Parameter] [Value] [Description]
1. Reagent; 5 uL; 1500 MRC5 cells/well
2. Time; 5 hr; 37 °C incubation
4. Controls; 23 nL; Tamoxifen 0.34 uM to 100 uM & Doxorubicin 0.02 nM to 100 uM
5. Time; 40 hr; 37 °C incubation
6. Reagent; 5 uL; CellTiter Glo reagent
7. Time; 20 min; Room Temperature
8. Detection; Luminescence; Viewlux plate reader
Keywords: cell viability, cytotoxicity, MRC5 cell line, luminescence, NTPHTS, NTPHTS_NCGC, NIEHS, EPA, DSSTox, MLSMR, MLSCN, NIH Roadmap, qHTS, NCGC
Potency is read from the fitted curve at half-maximal effect.

Compound | Potency [µM]
O=[N+]([O-])c1c(Cl)cc(Cl)cc1Cl | > 92
CNc1ccc([N+](=O)[O-])cc1 | > 92
C[C@@H]1O[C@@H](O[C@@H]2[C@@H](O)[C@H](OCCc3ccc(O)c(O)c3)O[C@H](CO[C@@H]3O[C@H](CO)[C@@H](O)[C@H](O)[C@H]3O)[C@H]2OC(=O)/C=C/c2ccc(O)c(O)c2)[C@H](O)[C@H](O)[C@H]1O | > 92
C/C=C(/C)C#N | > 92
Cc1c(N)cccc1[N+](=O)[O-] | > 92
CC#N | > 92
Nc1ccc(Cl)cc1[N+](=O)[O-] | > 92
O=C1NC(=O)c2cc([N+](=O)[O-])ccc21 | > 92
ON=C1CCCCC1 | > 92
CC(C)(c1cc(Br)c(OCC(Br)CBr)c(Br)c1)c1cc(Br)c(OCC(Br)CBr)c(Br)c1 (stereo not given) | > 92
Cc1ccc(C(C)(C)C)cc1 | > 92
C(=C/c1ccccc1)/c1ccccc1 | > 92
COc1ccc(N=[N+]([O-])c2ccc(OC)cc2)cc1 | > 92
CCOCC(=O)O | > 92
Cc1ccc2ccccc2c1[N+](=O)[O-] | > 92
CC(C)(C)OCC1CO1 (stereo not given) | > 92
CC(=O)c1cc(C)oc1C | > 92
O=C1CCC(=O)O1 | > 92
Cc1cc(C)cc(N)c1 | > 92
CC(=O)c1ccccc1[N+](=O)[O-] | > 92

Compound | Potency [µM]
CC(=O)Nc1ccccc1C | > 92
Nc1cccc2c(=O)[nH][nH]c(=O)c12 | > 92
CCCCC(CC)C(=O)O (stereo not given) | > 92
CCN(C(=O)N(CC)c1ccccc1)c1ccccc1 | > 92
CN(C)CCCNCCCN | > 92
O=C(O)c1c(Cl)cccc1Cl | > 92
CCN(CC)c1cccc(O)c1 | > 92
CC(=C/C=C/C(C)=C/C=C/C=C(C)/C=C/C=C(C)/C=C/C(=O)O)/C=C/C(=O)O | > 92
CCOC(=O)OCC | > 92
Nc1cc(Cl)c(N)c(Cl)c1 | > 92
CC(C)N=C=NC(C)C | > 92
COC(=O)CCC(=O)OC | > 92
Cc1c(C(=O)O)cccc1[N+](=O)[O-] | > 92
CC(=O)Nc1cccc(N)c1 | > 92
O=Cc1ccc(C(=O)O)cc1 | > 92
CCCCC(CC)CO (stereo not given) | > 92
CCCCC(CC)COCC1CO1 (stereo not given) | > 92
Cc1cccc(C)c1O | > 92
C1COC1 | > 92
CC(=O)c1ccccn1 | > 92
